Bioassay records (PubChem BioAssay)
RE007 growth inh: less growth of the S. pombe RE007 Vpr strain | S. pombe RE007 Vpr strain, BacTiter-Glo ATP luminescence, 24 h | Potency, µM (doses to about 92.2 µM), usual class: inhibitors | 0.21% of 360,000 active | AID 651644; active = well fitted falling curve with a large enough effect; inconclusive = small, poorly fitted or top-dose-only effect; inactive = no such curve, though single readings can be large or run the other way; note: nearly all actives have a fitted effect of over 50% in size
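Fission yeast strain RE007, carrying one chromosomally integrated HIV-1 vpr copy, was seeded at OD 0.01 in PMG+AL medium with 23 nL pinned compound. After 24 h at 30 °C and 99% humidity, viability was read by BacTiter-Glo luminescence.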
NS1 function inh: influenza NS1 inhibition; Potency, µM (doses to about 46.1 µM); 0.4% of 270,000 active; AID 2326; calls by dose curve; note: actives are rising curves; nearly all actives have a fitted effect of over 50% in size
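Compounds were scored for reversing the slow growth caused by influenza A NS1 in S. cerevisiae, measured by optical density at 600 nm. Assay medium contained 2% galactose at pH 6.0; NS1-free yeast of the same strain were the positive control.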
SARS PLP yeast: SARS-CoV PLP inhibition in yeast; 0.19% of 330,000 active; S. cerevisiae expressing SARS-CoV PLpro, growth rescue; Potency, µM (titrated, usually from 32.9 µM), hits mostly activators; calls by dose curve; note: nearly all actives have a fitted effect of over 55% in size
Pf growth 96h: P. falciparum growth inhibition at 96 hours | AID 504834 | P. falciparum luciferase reporter growth, 96 h | 6.9% of 320,000 active | Potency, µM (top dose mostly 28.7 µM), actives largely listed as inhibitors
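Erythrocytes infected with luciferase-expressing P. falciparum were dispensed at 2% hematocrit and 0.05% parasitemia (final), then incubated with compounds 96 hours at 37 C in 5% CO2. Luminescence after detection reagent addition reported growth.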
Pf growth 48h: P. falciparum growth inhibition at 48 hours (one generation). 5.9% of 310,000 active. P. falciparum luciferase growth in erythrocytes, 48 h. Potency, µM (doses to about 28.7 µM), most hits filed as inhibitors
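Parasite viability was followed by luminescence of a genomically integrated firefly luciferase. Cultures held 0.1% parasitemia at 2% hematocrit (final), incubated under 5% CO2 at 37 C.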
A number is an active result; 0 = inactive; ? = inconclusive; - = no result given; [ ] = remark or other dose. Only some compounds are listed: those with a hit (about 9.5% of all), similar ones and a draw of the others. Unless noted, calls come from the whole dose curve; as a rule, active = well fitted inhibition curve with a large enough effect; inconclusive = small, poorly fitted or top-dose-only effect, or another doubt; inactive = no such curve, though single readings can be large or run the other way.

SMILES	RE007 growth inh	NS1 function inh	SARS PLP yeast	Pf growth 96h	Pf growth 48h
COc1ccc(C(=O)[C@H]2[C@H]3C(=O)N(c4ccccc4)C(=O)[C@H]3C3C=CC=NN32)cc1 (stereo partly specified)	0	0	0	0	16.5µM
Cc1ccc2c(c1)C(=O)N1[C@H]3c4ccccc4OC[C@@H]3[C@H](c3ccccc3)[C@]1(C)C(=O)N2	0	-	0	-	-
O=C(CSc1nnc(CCCN2C(=O)c3cccc4cccc(c34)C2=O)n1-c1ccccc1)NCCCO	0	0	0	0	?
O=C1c2ccccc2C(=O)N1CCCCSc1nnnn1-c1ccccc1	0	0	0	?	0
CCCCN(CC)CCCNC(=O)c1cn(CC(C)C)c(=O)c2c1c1ccccc1n2C	0	0	0	0	13.1µM
COc1ccc([C@]23Cc4cc(OC)c(OC)cc4C(O2)C2=C(CC(C)(C)CC2=O)O3)cc1	-	0	?	?	?
COc1cc(NC(=O)c2ccco2)c(OC)cc1NC(=O)CCC(=O)Nc1cccc(C)c1C	0	0	0	5.22µM	0
COCCOC(=O)c1c(C)n(C)c2ccc(OC(=O)c3c(OC)cccc3OC)cc12	0	0	0	?	1.85µM
CCOC(=O)c1c(C)n(C)c2ccc(OCC(N)=O)cc12	0	0	0	10.4µM	0
CCCOC(=O)c1ccc(NC(=O)C2C3C=CC(O3)C2C(=O)O)cc1 (stereo unspecified)	12.6µM	0	0	0	0
O=C(Cn1c(=O)c(=O)n(Cc2ccccc2)c2ccc(Cl)cc21)Nc1cccc(F)c1	-	0	0	13µM	0
O=S(=O)(c1ccc2c(c1)CCCN2)N1CCCC1	0	-	0	0	0
COc1ccc(C(=O)CCC(=O)O)c2ccccc12	-	-	-	0	0
Cc1cc2ncc(S(C)(=O)=O)c(N)n2n1	0	-	0	0	0
O=C(COC(=O)CNS(=O)(=O)c1cc(C(F)(F)F)ccc1Cl)NC1CC1	0	-	0	-	-
O=[N+]([O-])c1ccc(OCC(O)CN(C2CCCCC2)C2CCCCC2)cc1 (stereo unspecified)	0	0	0	?	?
COc1ccc(C(=O)N/N=C\c2ccoc2)cc1	0	0	0	4.7µM	0
CCOc1ccc(C(=O)NCC(=O)OCC(=O)Nc2ccc(C)c(S(=O)(=O)N(C)C)c2)cc1	0	0	0	0	0
COC(=O)c1ccc(CCc2cc(O)ccc2O)cc1	11.2µM	0	-	-	-
CN(C[C@H](Cc1ccccc1)N(C[C@H](Cc1ccccc1)N(CCc1cc(C(F)(F)F)cc(C(F)(F)F)c1)N=O)N=O)N=O	0	0	0	4.1µM	?
O=C1c2ccccc2C(=O)N1CCCCSc1nnc2ccccn12	0	0	0	?	13.1µM
COc1ccc(CN2CCCC(N3CCN(c4cccc(Cl)c4)CC3)C2)cc1OC (stereo unspecified)	0	0	0	9.28µM	?
Cc1ccc(C(=O)N(c2ccccc2)C2CC(C)N(C(=O)c3ccco3)c3ccccc32)cc1 (stereo unspecified)	0	0	0	-	10µM
CC(C)(C)c1ccc(C(=O)c2c[nH]c(C(=O)NCCc3ccccn3)c2)cc1	0	-	0	?	10.4µM
C=CCNc1nc(NCCOc2ccccc2Cl)c2sc(-c3ccccc3)cc2n1	0	-	-	-	-
SMILES	RE007 growth inh	NS1 function inh	SARS PLP yeast	Pf growth 96h	Pf growth 48h
Cc1cc(OCC(O)CN2CCCC2)ccc1C(C)C (stereo unspecified)	0	0	0	0	?
O=C(NC1CC2CCCC(C1)N2C1CC1)NC12CC3CC(CC(C3)C1)C2 (stereo unspecified)	-	0	0	0	0
Cc1ccc(C(c2cc(Br)ccc2O)N2CCSCC2)cc1 (stereo unspecified)	0	-	0	15µM	9.3µM
COc1ccc(CN2CCNC(=O)C2CC(=O)NCCN2CCCCC2=O)c(F)c1 (stereo unspecified)	0	0	0	0	0
COc1ccccc1-c1nnc(NC(=O)c2ccc(S(=O)(=O)N(C)Cc3ccccc3)cc2)o1	0	0	0	10µM	0
CN(C(=O)c1ccc2c(c1)OCCO2)c1c(N)n(Cc2ccccc2)c(=O)[nH]c1=O	0	-	0	0	0
Cc1c(OCC(=O)N[C@H](C(=O)O)c2ccccc2)ccc2c3c(c(=O)oc12)CCCC3	0	0	0	0	0
CCN(CC)c1ccc2c(c1)CCCN2	-	0	12.6µM	10.4µM	10.4µM
CCOC(=O)c1c(C)n(C)c2cc(-c3ccc(F)cc3)c(O)cc12	0	0	0	0	7.38µM
Cc1ccccc1CCN(C(=O)c1csnn1)C(C(=O)NC1CCCC1)c1ccncc1 (stereo unspecified)	0	0	0	0	?
COc1ccc(CCNC(=O)CSc2nn3c(=O)c(C)nnc3s2)cc1OC	0	0	0	0.21µM	5.2µM
CN(C[C@H](CC1CCCCC1)N(C[C@H](Cc1ccccc1)N(CCc1ccccc1)N=O)N=O)N=O	0	0	0	?	13µM
CCOc1ccc(C(=O)COC(=O)c2nn(CC)c(=O)c3ccccc23)cc1	0	-	0	0	?
CCCCn1c(N)c(N(CC(C)C)C(=O)CSCC(=O)Nc2ccc(C)cc2)c(=O)[nH]c1=O	0	-	0	?	?
CCOC(=O)N1CCN(C(=O)CSc2cc(C)nc3c(-c4ccccc4OC)c(C)nn23)CC1	0	0	0	0	4.7µM
COc1ccccc1-c1c(C)nn2c(C)cc(C)nc12	0	0	0	13µM	0
CC(=O)OC(COC1C[C@@H]2CC[C@@]1(C)C2(C)C)C[N+]1(C)CCCCC1 (stereo partly specified)	0	0	0	2.9µM	3.3µM
CC(C)(C)OC(=O)N1CCC2(CC1)Oc1ccc(Cl)cc1C(=O)C21CC(c2ccc(Cl)cc2)=NO1 (stereo unspecified)	0	-	-	-	-
COc1ccccc1NCc1cc(=O)oc2c(C)c(O)ccc12	0	0	0	1.9µM	1.7µM
CCCn1c(SCC(=O)N2CCc3ccccc3C2)nc(O)cc1=O	0	-	0	-	-
COc1cccc(NC(=O)CSc2nn3c(=O)c(C)nnc3s2)c1	0	?	0	9.3µM	?
N=C(N)n1cccn1	-	-	-	0	0
CN(CC(=O)Nc1cccc(F)c1)C(=O)c1ccc(C(=O)c2ccccc2)cc1	0	-	0	9.3µM	?
Cc1cccc(NC(=O)CCNC(=O)c2ccco2)c1C	0	0	0	0	?
O=C(O)CCSCc1ccccc1	-	0	-	-	-
SMILES	RE007 growth inh	NS1 function inh	SARS PLP yeast	Pf growth 96h	Pf growth 48h
CCOC(=O)N1CCC(Nc2cc(C)nc3c(-c4ccccc4OC)c(C)nn23)CC1	0	0	0	0	9.3µM
O=C(Cn1ccc(NC(=O)OCc2ccccc2)nc1=O)NCCc1c[nH]c2ccccc12	0	-	0	?	?
O=C(CC(=O)Nc1cccc(F)c1)Nc1cccc(F)c1	0	0	0	0	?
O=C(c1cccs1)N1CCc2c([nH]c3ccccc23)C1c1ccccn1 (stereo unspecified)	0	0	0	0	?
COc1ccc(C(=O)Nc2ccccc2C(=O)N/N=C/c2ccco2)cc1	18µM	0	0	0	0
O=C(N/N=C/c1cccc(F)c1)c1ccc(Cl)cc1	0	0	0	0	0
